Screens (PubChem BioAssay)
An excerpt weighted towards active compounds, which were near 4.4% of everything screened.
ALOX12 inhib = blocks human 12-lipoxygenase activity | AID 1452 | P18054 | Potency, µM (series often up to 57.1 µM), for inactives: top-dose activity change, negative = inhibition, usual class: inhibitors | purified 12-hLO, xylenol orange hydroperoxide absorbance | actives 0.12% (n = 150,000); further: nearly all actives have a fitted effect of over 55% in size
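Hydroperoxide formation by human 12-lipoxygenase from 40 uM arachidonic acid was followed colorimetrically via ferric-xylenol orange complex, using the 573/405 nm absorbance ratio. Enzyme concentration was 150 nM, with 30 min reaction at room temperature.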
p53ts 32C tox = cytotoxicity in p53ts cells at permissive temperature. H1299-p53A138V at 32C, ATP luminescence viability, 24 h. Potency, µM (series often up to 46.1 µM), inactives show at the top dose activity change, negative = cytotoxicity, actives largely listed as cytotoxic. actives 0.93% (n = 130,000). AID 924;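 further: 0% = DMSO and -100% = full killing by reference compound; nearly all actives have a fitted effect of over 55% in size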
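Cells: H1299 p53ts (A138V), 600/well, pre-incubated 16–30 h at 37C. Cpd up to 46 uM, 24 h, 32C. Readout: ATPlite luminescence, 20 min RT. Normalization: DMSO vs tamoxifen 100 uM. AC50 by Hill equation.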
p53ts 39C tox = p53ts cell cytotoxicity, nonpermissive temperature. actives 1.5% (n = 130,000). H1299-p53A138V viability at 39C, ATP luminescence, 24 h. Potency, µM (doses to about 46.1 µM), for the others: at the highest dose activity change, negative = cell killing, most hits filed as cytotoxic; further: nearly all actives have a fitted effect of over 55% in size
HPGD block = blocks human HPGD enzyme activity; actives 4.3% (n = 150,000); Potency, µM, for the others: top-dose activity change, negative = inhibition, most hits filed as inhibitors; purified HPGD, NADH fluorescence kinetic, PGE2 substrate; AID 894; active means well fitted inhibition curve with a large enough effect, not every such curve was filed as active; inconclusive means small, poorly fitted or top-dose-only effect, or another doubt; inactive means no such curve, though single readings can be large or run the other way
Target sequence (P15428 whole entry, looked up): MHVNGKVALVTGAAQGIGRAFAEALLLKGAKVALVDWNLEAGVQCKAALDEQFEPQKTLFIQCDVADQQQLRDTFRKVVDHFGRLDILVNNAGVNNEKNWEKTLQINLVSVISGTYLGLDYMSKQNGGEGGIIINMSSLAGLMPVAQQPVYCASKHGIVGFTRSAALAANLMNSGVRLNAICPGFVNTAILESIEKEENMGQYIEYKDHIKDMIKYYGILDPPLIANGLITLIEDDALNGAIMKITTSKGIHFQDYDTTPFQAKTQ
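NADH formation kinetics: reaction with 30 uM PGE2 and 1 mM NAD+ (final), 20 nM enzyme, Tris-HCl pH 8 with Tween 20, after 15 min compound preincubation at room temperature. Fluorescence change, last versus first of five reads.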
The depositor's hits bear a star; u = inconclusive; x = no result given; ! = not active in a repeat; [ ] = remark or other dose. Unless noted, the call rests on the fitted dose curve; in most records, active means well fitted curve in the direction sought with a large enough effect; inconclusive means small, poorly fitted or top-dose-only effect, or another doubt; inactive means no such curve, though single readings can be large; an effect the other way counts as inactive or inconclusive. Unless noted, on the % scale 0 is the no-effect control and ±100 the full control effect; potency means the concentration at half of the fitted maximal effect.

SMILES	ALOX12 inhib	p53ts 32C tox	p53ts 39C tox	HPGD block
NCCP(=O)(O)O	0%[11.4 µM]	2%[9.22 µM]	-3%[9.22 µM]	-3%
COc1ccc(N2C(=O)NC(=O)/C(=C/c3cccc(OC(=O)c4cccs4)c3)C2=O)cc1Cl	-19%	x	x	32µM*
O=C1/C(=C\c2cc3c(cc2Cl)OCO3)N2CCC1CC2	15%	x	x	28µM*
Cc1cc(C)cc(N2C(=O)NC(=O)/C(=C/c3cccn3-c3ccc(Cl)cc3)C2=O)c1	-3%	-13%	-6%	4µM*
COc1ccc(P2(=O)Nc3ccccc3N2)cc1	9%	u	u	25µM*
CCOC(=O)c1c(C)n(CCN2CCN(C)CC2)c2ccc(OC)cc12	-3%	-15%	-11%	-5%
O=C1/C(=C/c2cc([N+](=O)[O-])ccc2Cl)N2CCC1CC2	1%	x	x	-8%
O=c1c2ccccc2nc(N2CCCC2)n1-c1ccccc1	-1%	x	x	-29%
CCN1C(=O)/C(=C/c2ccc3c(c2)CCN3CCCCl)C(=O)NC1=S	-28%	x	x	7.9µM*
Nc1nc(N)c2nc(CNc3ccc(C(=O)N[C@H](CCC(=O)O)C(=O)O)cc3)cnc2n1	-2%	u	u	x
COc1cc2c(cc1OC)[C@@]13CCN4CC5=CCO[C@H](CC(=O)O)[C@@H]([C@H]1N2)[C@H]5C[C@H]43	4%[11.4 µM]	5%[9.22 µM]	11%[9.22 µM]	-11%
CCOC(=O)c1ccc(NC(=O)c2c(O)[nH]c(=O)[nH]c2=O)cc1	2%	7%	0%	14µM*
NC[C@@H](Cc1ccccc1)P(=O)(O)O	6%[11.4 µM]	1%[9.22 µM]	-6%[9.22 µM]	-8%
CCC(C)N1C(=O)/C(=C\c2ccc(N3CCCCCC3)cc2)C(=O)NC1=S (stereo unspecified)	-8%	x	x	20µM*
CC(=O)O/C(=C1/C[C@H]2[C@@H]3CC=C4C[C@@H](OC(C)=O)CC[C@]4(C)[C@@H]3CC[C@]2(C)C1=O)C(F)(F)F	-10%[11.4 µM]	4%[9.22 µM]	14%[9.22 µM]	-7%
CCN(CC)c1ccc(CN(C)CCc2ccc(OC)c(OC)c2)cc1	-1%	x	x	6%
O=C(Oc1ccc(S(=O)(=O)F)cc1F)c1ccccc1Cl	2%[11.4 µM]	4%[9.22 µM]	7%[9.22 µM]	-14%
O=C(c1ccccc1)[C@H]1[C@H](c2ccccc2[N+](=O)[O-])N1C1CCCCC1 (stereo partly specified)	1%[11.4 µM]	1%[9.22 µM]	-23%[9.22 µM]	-20%
CN1C(=O)/C(=C/c2ccc(N3CCCCCC3)o2)C(=O)NC1=S	-5%	-23%	-15%	-20%
CC1(C)N=C(N)N=C(N)N1c1cccc(C(=O)Nc2ccc(S(=O)(=O)F)cc2)c1	7%[11.4 µM]	-4%[9.22 µM]	5%[9.22 µM]	-3%
CN1C[C@H](C(=O)N[C@@]2(C)O[C@@]3(O)[C@H]4CCCN4C(=O)[C@@H](Cc4ccccc4)N3C2=O)C=C2c3cccc4[nH]cc(c34)C[C@@H]21	1%[11.4 µM]	11%[9.22 µM]	10%[9.22 µM]	-7%
CN(C)C(=O)Oc1ccc(Cl)c2ccccc12	-2%	0%	0%	-15%
CCCCn1c(O)c(C=NC2CCCCC2N)c(=O)[nH]c1=O (stereo unspecified)	-1%	-9%	-16%	-19%
COc1ccc(Cc2nccc3cc(OC)c(OC)cc23)cc1OC	u	-1%	-17%	14µM*!
COc1ccc2oc(-c3cccc(NC(=O)c4ccc(C#N)cc4F)c3)nc2c1	x	-6%	34%	x
SMILES	ALOX12 inhib	p53ts 32C tox	p53ts 39C tox	HPGD block
Cc1cccc(C(=O)NC(Oc2ccccc2)C(Cl)(Cl)Cl)c1 (stereo unspecified)	2%	x	x	-10%
COc1ccccc1NC(=O)c1oc2ccccc2c1NC(=O)COc1cccc(C)c1	x	-4%	u	x
COC(=O)c1c(C)ccc2c(O)c3c(cc12)C(=O)c1c2c(cc(O)c1C3=O)[C@@]1(C)O[C@@](C)(O2)[C@@H](O)[C@H](N(C)C)[C@H]1O	-4%[11.4 µM]	-3%[9.22 µM]	12%[9.22 µM]	u
Cc1cc(C=C2C(=O)N(C)C(=S)N(C)C2=O)c(C)n1C1CCCCC1	-11%	x	x	-10%
COc1ccc2c(c1O)-c1cccc3c1[C@H](C2)N(C)CC3	-2%	-10%	-4%	x
O=C(NCP(=O)(O)O)c1cccnc1	-4%[11.4 µM]	3%[9.22 µM]	5%[9.22 µM]	-4%
COC(=O)c1ccccc1-n1c(C)nc2ccccc2c1=O	-1%	5%	4%	-7%
COC(=O)[C@]1(C)CC[C@@]2(C)CC[C@@]3(C)C4=CC=C5C(=CC(=O)C(O)=C5C)[C@@]4(C)CC[C@@]3(C)C2C1 (stereo partly specified)	u	10µM*	13µM*	20µM*
Cc1nn(-c2ccccc2)c(Cl)c1C1C(C#N)=C(N)Oc2c1c(=O)oc1ccccc21 (stereo unspecified)	-9%	1%	-3%	-20%
CC(=O)c1c(C)nc2ccccc2c1N	-3%	13µM*	10µM*	-12%
N#CC(C#N)=Cc1ccc([N+](=O)[O-])c(O)c1	-6%[0.00818 µM]	13%	29%	16µM*
Cc1nc2cc(C(F)(F)F)ccc2n1C1CCN(Cc2nnnn2Cc2cccs2)CC1	-2%	-3%	-7%	-4%
CC1COC2=C1C(=O)C(=O)c1c2ccc2c1CCCC2(C)C (stereo unspecified)	-6%[0.00818 µM]	-2%	-20%	20µM*
CN1CCN(c2ccc3nc(-c4ccc5nc(-c6ccc(O)cc6)[nH]c5c4)[nH]c3c2)CC1	12%[11.4 µM]	5%[9.22 µM]	9%[9.22 µM]	u
CCCCCCCCCOc1ccc2[nH]cc(CCN)c2c1	-1%	u	32µM*	-4%
CC(C)CN(CC(C)C)c1ccc(C=C2C(=O)NC(=S)NC2=O)cc1[N+](=O)[O-]	u	x	x	8.9µM*
CCN(CC)c1ccc(NC(=O)c2cccc(C)c2)cc1S(=O)(=O)Nc1ccccc1OC	0%	x	x	13µM*
Oc1c(Br)c(Br)c(Br)c(Br)c1Br	-9%	11%[1.84 µM]	19%	10µM*
CCn1nc(-c2ccccc2)nc2c(=O)n(C)c(=O)nc1-2	-6%	0.63µM*	4µM*	-14%
CC1CC2OC2/C=C\C=C/C(=O)Cc2c(Cl)c(O)cc(O)c2C(=O)O1 (stereo unspecified)	-4%[0.00818 µM]	x	x	18µM*
COC(=O)CSc1n[nH]c(=S)s1	-2%	x	x	40µM*
CCCCCCn1c(O)c(C=NC2CCCCC2N)c(=O)[nH]c1=O (stereo unspecified)	0%	4µM*	5µM*	-9%
O=C1CC(N2CCC(n3c(=O)[nH]c4ccccc43)CC2)C(=O)N1c1ccc(F)cc1 (stereo unspecified)	-9%	4%	8%	-1%
Nc1cc(Cl)ccc1O	20µM*	-13%[1.84 µM]	24%	10µM*
Cc1ccc(C(=O)Nc2c(C(=O)Nc3ccc(C)c(C)c3)sc3nc(C)cc(C)c23)cc1	x	-24%	6.3µM*	x
SMILES	ALOX12 inhib	p53ts 32C tox	p53ts 39C tox	HPGD block
Cc1oc2ccc(O)c(CN3CCCCCC3)c2c1C(=O)Nc1cccc(Cl)c1C	x	-11%	16µM*	x
O=c1[nH]c(=O)n(-c2ccc(Cl)cc2)c(O)c1C=Nc1ccc(S(=O)(=O)Nc2nccs2)cc1	0%	x	x	22µM*
COc1cccc2c1C(=O)c1c(O)c3c(c(O)c1C2=O)C[C@](O)(/C(C)=N\O)C[C@@H]3O[C@H]1C[C@H](N)[C@@H](O)[C@H](C)O1	0%[11.4 µM]	-10%[9.22 µM]	-19%[9.22 µM]	-7%
CCCCN1C(=O)/C(=C/c2ccc(N3CCCCCC3)cc2)C(=O)NC1=S	-12%	x	3%	-15%
COc1cc(N2CCOCC2)ccc1C=C1C(=O)NC(=O)NC1=O	1%	x	x	32µM*
COc1ccc(C2=C(C(C)=O)Sc3nnc(-c4ccc(C)cc4)n3N2C(C)=O)cc1OC	x	-5%	39%	x
